Among the data in ChEMBL document CHEMBL1961873, “Compounds: GSK PKIS; Assays: Nanosyn kinase panel” (2012) are inhibition values, retold here.

For test [1], the target named is Serine/threonine-protein kinase PAK 6 (Homo sapiens) (UniProt Q9NQU5). The settings on record: at 1 µM.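 Also: values are mean percent inhibition of PAK6 kinase.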
The test system of test [2] is Tyrosine-protein kinase ABL1 (Homo sapiens), P00519 [E255K]. The settings on record: at 0.1 µM.
Test [3] shares this test system. The settings on record: at 1 µM.
Test [4] deals with Tyrosine-protein kinase ABL1 (Homo sapiens), P00519 [H396P]. The settings on record: at 0.1 µM.
The test system is the same in test [5]. The settings on record: at 1 µM.
In test [6] the test system is Tyrosine-protein kinase ABL1 (Homo sapiens), P00519 [M351T]. As to conditions: at 0.1 µM.
The test system is the same in test [7]. As to conditions: at 1 µM.
The test system of test [8] is Tyrosine-protein kinase ABL1 (Homo sapiens), P00519 [Q252H]. The settings on record: at 0.1 µM.
Test [9] shares this test system. As to conditions: at 1 µM.
Test [10] deals with Tyrosine-protein kinase ABL1 (Homo sapiens), P00519 [T315I]. The settings on record: at 0.1 µM.

Serine/threonine-protein kinase PAK 6 (Homo sapiens), sequence (Q9NQU5 whole entry, looked up): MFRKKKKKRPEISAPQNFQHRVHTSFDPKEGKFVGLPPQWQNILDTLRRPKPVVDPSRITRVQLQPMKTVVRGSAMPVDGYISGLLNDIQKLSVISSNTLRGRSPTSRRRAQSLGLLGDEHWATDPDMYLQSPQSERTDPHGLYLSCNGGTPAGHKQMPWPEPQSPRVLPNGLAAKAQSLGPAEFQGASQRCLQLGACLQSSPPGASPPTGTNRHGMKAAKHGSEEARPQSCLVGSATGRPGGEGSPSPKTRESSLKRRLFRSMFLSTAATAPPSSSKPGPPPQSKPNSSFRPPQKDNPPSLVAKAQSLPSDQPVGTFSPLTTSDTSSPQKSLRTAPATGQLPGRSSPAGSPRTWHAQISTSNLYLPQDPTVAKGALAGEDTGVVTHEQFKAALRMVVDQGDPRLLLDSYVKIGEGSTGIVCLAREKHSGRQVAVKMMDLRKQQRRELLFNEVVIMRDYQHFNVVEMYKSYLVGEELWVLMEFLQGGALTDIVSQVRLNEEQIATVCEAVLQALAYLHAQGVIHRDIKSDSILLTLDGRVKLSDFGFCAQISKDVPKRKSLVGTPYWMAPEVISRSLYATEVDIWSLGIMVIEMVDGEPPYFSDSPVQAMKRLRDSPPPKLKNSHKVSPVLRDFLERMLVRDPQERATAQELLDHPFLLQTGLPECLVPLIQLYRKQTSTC

The term inhibition denotes the change of the read-out against control, counted positive when it falls. Consider `COc1cccc(-c2c[nH]c3c(N/N=C/c4ccncc4)ncnc23)c1`, for which the inhibition in test [1] was -1.79%; in [2] it was 65%; in test [3], 91.1%; in [4], 76.2%; in [5], 93.6%; in [6] it was 76.5%. The inhibition was determined as 92.5% in test [7], 79.8% in [8], 92.6% in test [9] and 11.8% in [10].
On to `CN(C)CCOc1ccc(-c2nc(-c3ccncc3)c(-c3ccc4c(c3)CC/C4=N\O)[nH]2)cc1`, for which the inhibition in [1] is 9.98%; in test [2] it was 4.28%; in test [3] it was 17.5%; in test [4] it was 8.42%; in test [5], 34.1%; in test [6], 6.36%. The inhibition in test [7] was determined as 30.4%; in [8] it was 10.1%; in [9], 45.1%; in test [10] it was 8.51%.
Take `COc1cc(Nc2nccc(Nc3ccc4c(C)n[nH]c4c3)n2)cc(OC)c1OC`: the inhibition in test [1] is -1.27%; in test [2] it was 18.5%; in test [3], 67.2%; in test [4], 30.1%; in test [5], 78.3%; in test [6], 28.9%. The inhibition in test [7] was 75.6%; in test [8], 24.5%; in test [9], 72.7%; in test [10], 1.65%.
With `Cc1cccc(Nc2ncc(-c3ccccc3)o2)c1`, the inhibition in test [1] was 4.48%; in [2] it was -0.07%; in test [3], 8.14%; in test [4] it was 5.02%; in [5] it was 19.4%; in test [6], 2.38%. Besides, the inhibition in test [7] stood at 21.6%; in [8], 2.49%; in test [9] it was 13.4%; in test [10] it was 2.39%.
With `NS(=O)(=O)c1ccc(N/N=C2\C(=O)Nc3ccc4ncccc4c32)cc1`, the inhibition in test [1] came out at 1.45%; in test [2], 7.3%; in test [3], 39.2%; in [4], 8.88%; in [5], 47.7%; in test [6], 9.67%. Further, the inhibition in [7] is 48.9%; in test [8] it was 13.3%; in test [9], 52.4%; in test [10] it was 8.91%.
For the compound `CCn1c(-c2nonc2N)nc2cnc(Oc3cccc(NC(=O)c4ccc(N(C)C)cc4)c3)cc21`, the inhibition was -2.65% in [1]; 0.6% in test [2]; 9.02% in test [3]; 0.27% in test [4]; 1.9% in test [5]; -1.02% in test [6]. For the same compound, the inhibition in test [7] was 4.81%; in test [8], 2.14%; in test [9], 1.78%; in [10], 1.38%.
With `CC(=O)Nc1cccc(C#Cc2cncnc2Nc2ccc(OCc3cccc(F)c3)c(Cl)c2)c1`, the inhibition was -5.42% in test [1]; -0.36% in test [2]; 1.79% in test [3]; 2.77% in test [4]; 1.25% in test [5]; 1.83% in test [6]. Also, the inhibition in test [7] was determined as 2.92%; in test [8], 2.53%; in test [9] it was 2.16%; in test [10], 1.92%.
For the compound `CCCN(CCS(C)(=O)=O)Cc1ccc(-c2ccc3ncnc(Nc4ccc(OCc5cccc(F)c5)c(Cl)c4)c3c2)o1`, the inhibition in test [1] is 0.49%; in test [2] it was 2.99%; in test [3] it was 2.9%; in [4], 3.87%; in test [5], 1.99%; in [6], 3.22%. The inhibition came out at 3.73% in test [7], 3.51% in test [8], 3.02% in test [9] and 1.81% in test [10].
Turning to `CCc1nn2ncccc2c1-c1ccnc(NC2CC2)n1`, the inhibition is -4.39% in test [1]; 0.71% in [2]; 4.01% in test [3]; 3.05% in [4]; 6.43% in [5]; 1.9% in [6]. Also, the inhibition in test [7] was 4.54%; in [8] it was 2.92%; in test [9], 7.3%; in test [10] it was 0.33%.
Take `COc1ccc(CNC(=O)c2ccc(-c3cc(-c4nnc(C)o4)ccc3C)cc2)cc1`: the inhibition turned out to be 11.5% in test [1]; 2.05% in [2]; 0.78% in [3]; 2.7% in test [4]; 4.47% in [5]; 2.42% in test [6]. Also, the inhibition in test [7] is 5.1%; in test [8] it was 1.38%; in test [9] it was 4.42%; in test [10] it was 0.75%.
Regarding `Cc1ccc2c(-c3ccnc(Nc4ccccc4)n3)c(-c3ccc(F)cc3)nn2n1`, the inhibition in test [1] came to 5.13%; in [2] it was 3.13%; in test [3], 15.7%; in test [4], 7.21%; in test [5], 36%; in test [6] it was 15.1%. For the same compound, the inhibition was determined as 56.4% in [7], 12% in [8], 49.9% in test [9] and 4.75% in test [10].
In the case of `FC(F)(F)c1cccc(-c2nn3ncccc3c2-c2ccnc(Nc3ccc4c(c3)OCCO4)n2)c1`, the inhibition in test [1] is -1.75%; in [2], 3.04%; in test [3], 9.11%; in [4], 6.97%; in test [5], 36.6%; in test [6] it was 10.1%. The inhibition in test [7] stood at 50%; in test [8], 9.57%; in test [9] it was 45.2%; in [10], 10.1%.
On to `CCCN1CCC(c2ccc(Nc3nc(Nc4cc(F)ccc4C(N)=O)c4cc[nH]c4n3)c(OC)c2)CC1`, for which the inhibition in test [1] is -7.38%; in test [2], 4.38%; in test [3], 6.84%; in test [4], 4.63%; in test [5], 8.82%; in test [6] it was 1.91%. Also, the inhibition was determined as 7.76% in test [7], 3.87% in test [8], 9.15% in [9] and 3.58% in [10].
`Nc1nc(-c2cccc(Cl)c2)c(-c2ccc3ncccc3n2)s1`: the inhibition was -0.98% in test [1]; 3.98% in [2]; 11.2% in [3]; 7.52% in [4]; 19.9% in test [5]; 3.37% in test [6]. The inhibition in test [7] is 20.2%; in test [8] it was 6.97%; in [9], 16.9%; in test [10], 3.18%.
